# According to PubChem BioAssay (Tox21):
# The source holds several records for some structures; these can differ, active in one and inactive in another. Calls of active or inactive are those of the source. Entries that show only a call come without a potency. Calls follow the shape of the dose curve; as a rule, active = well fitted activation curve with a large enough effect in the repeat runs; inconclusive = weak or mixed curves; inactive = flat fitted curve, though single readings scatter.
# Assay: Caspase-3/7 induction in CHO-K1 cells by small molecules, qHTS assay (AID 1346980); also: nearly all actives have a fitted effect of over 15% in size
# Settings: CHO-K1 caspase-3/7 induction, Caspase-Glo luminescence, 17 h; series mostly up to 92.4 µM; caspase-3/7 activation: at the top concentration
# Excerpt: National Center for Advancing Translational Sciences [NCATS]
# NIH Chemical Genomics Center [NCGC]
# U.S. Environmental Protection Agency [EPA]
# National Institutes of Environmental Health Sciences [NIEHS]
# National Toxicology Program [NTP]
# Apoptosis is a process of programmed cell death and plays a central role in the development of multicellular organisms. It is a highly regulated process and induces cell death by activating caspases, which are the members of cysteine aspartic acid-specific protease (caspase) family. Caspases involved in apoptosis are classified by their mechanism of action as initiator caspases (caspase-2, -8, -9 and -10) and executioner caspases (caspase-3, -6, and -7). Inhibition of apoptosis results in number of cancers, autoimmune diseases, inflammatory diseases and viral infection. To identify small molecule compounds that induce apoptosis, a homogeneous, luminescent Caspase-Glo 3/7 assay was used. Wild type CHO-K1 cells were used to screen Tox21 libraries for identifying caspase-3/7 activity inducers.
# CHO-K1 cells were dispensed at 1,500 per well in 5uL of culture medium into white solid bottom 1536-well plates (Corning Life Sciences, Corning, NY) using a Multidrop Combi (Thermo Scientific, Waltham, MA) dispenser. The assay plates were incubated at 37 C and 5% CO2 for 5hr, and then 23nL of compounds dissolved in DMSO and positive control were transferred using a Pintool station (Wako, San Diego, CA). The assay plates were incubated at 37C and 5% CO2 for 17hr. For caspase-3/7 activity read, 4uL of Caspase-Glo 3/7 reagent (Promega Corporation, Madison, WI) was added to each well of the assay plates using Flying Reagent Dispenser (FRD, Aurora Discovery, San Diego, CA) and incubated the assay plates at room temperature for 30min. The luminescence signal was quantified using a ViewLux plate reader (Perkin Elmer, Shelton, CT).
# Potency is read from the fitted curve at half-maximal effect.
Structure (SMILES),Potency,caspase-3/7 activation
COc1ccccc1/C=C/C=O,inactive,
OC(CCl)CCl,inactive,
CCCCOCCOCCOCCO,inactive,
Clc1nc(Cl)c(Cl)c(Cl)c1Cl,inactive,
CCOCCOCCO,inactive,
Nc1ncn([C@@H]2O[C@H](CO)[C@@H](O)[C@H]2O)c(=O)n1,inactive,
COc1ccc(C(=O)CC(=O)c2ccc(C(C)(C)C)cc2)cc1,inactive,
Nc1ccc(Nc2ccccc2)cc1,inactive,
CCCCC(CC)COP(=O)(OCC(CC)CCCC)OCC(CC)CCCC (stereo not given),inactive,
C#C[C@]1(O)CC[C@H]2[C@@H]3CCC4=Cc5oncc5C[C@]4(C)[C@H]3CC[C@@]21C,inactive,
O=C(c1ccccc1)c1ccccc1O,inactive,
c1cc(-c2ccncc2)ccn1,inactive,
Oc1ccc(O)cc1,inactive,
Nc1ccc(S(=O)(=O)Nc2cnc3ccccc3n2)cc1,inactive,
CC(C)OC=O,inactive,
COc1ccc(OC)c(C(O)CNC(=O)CN)c1 (stereo not given),inactive,
CNCCCC12CCC(c3ccccc31)c1ccccc12,,-0.83% [at 42.5 µM] (inactive)
S=C(NC1CCCCC1)NC1CCCCC1,inactive,
O=CCc1ccccc1,inactive,
O=C(/C=C/C=C/c1ccc2c(c1)OCO2)N1CCCCC1,inactive,

Structure (SMILES),Potency,caspase-3/7 activation
OCCO,inactive,
C[Si](C)(C)O[Si](C)(C)C,inactive,
Cc1ncc[nH]1,inactive,
O=Cc1ccccc1O,inactive,
CC(C)CC(C)(O)C#CC(C)(O)CC(C)C (stereo not given),42.4 µM (active) and inactive,
CCC(C)OC(=O)c1ccc(O)cc1 (stereo not given),inactive,
CC(CCC(=O)O)(c1ccc(O)cc1)c1ccc(O)cc1,inactive,
CC(C)Oc1ccc2c(=O)c(-c3ccccc3)coc2c1,inactive,
CCC(C)(O)CCCC(C)C (stereo not given),inactive,
c1ccc(Nc2ccccc2)cc1,inactive,
O=C1c2cccc(O)c2C(=O)c2c(O)cccc21,inactive,
Cc1cccc([N+](=O)[O-])c1C,inactive,
O=C(Nc1ccc(Cl)cc1)Nc1ccc(Cl)c(Cl)c1,inactive,
CCCCCCCCCC(=O)OC,inactive,
O=P(O)(O)O,inactive,
C=C(C)C1CC=C(C)CC1 (stereo not given),inactive,
Cc1ccc(C)c(O)c1C,inactive,
c1cc(N(CC2CO2)CC2CO2)ccc1OCC1CO1 (stereo not given),inactive,
Cc1c(OCC(F)(F)F)ccnc1CS(=O)c1nc2ccccc2[nH]1 (stereo not given),inactive,
CN(C)C(=N)N=C(N)N,inactive,
